PubChem BioAssay (NCATS)
Where “and” joins values, the source holds several entries; their conditions need not be identical. Equal values may be shown once. Inconclusive results are not listed. Calls of active or inactive are those of the source. Unless noted, calls come from the whole dose curve; as a rule, active = well fitted curve in the direction sought with a large enough effect in the repeat runs; inconclusive = weak or mixed curves; inactive = no such curve, though single readings can be large; an effect the other way counts as inactive or inconclusive.

Tests used:
[1] = qHTS assay for environmental chemicals that activate the Aryl hydrocarbon Receptor (AhR) signaling pathway (AID 651777; active = well fitted curve in the direction sought with a large enough effect; an effect the other way counts as inactive or inconclusive; note: % of control where 0% means no effect; nearly all actives have a fitted effect of over 15% in size); conditions: 1A2-DRE human hepatoma cells, luciferase, 24 h; activation: hits give high values
Outline: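 1A2-DRE human hepatoma reporter line; 1,200 cells/well; cmpd or DMSO 24 h, 37 C/5% CO2; One-Glo 30 min RT; luciferase lum.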

[2] = target: Peroxisome proliferator-activated receptor alpha (Homo sapiens) (UniProt Q07869); experiment: qHTS assay for small molecule agonists of the peroxisome proliferator-activated receptor alpha (PPARalpha) signaling pathway (AID 651778; active = well fitted curve in the direction sought with a large enough effect; an effect the other way counts as inactive or inconclusive; note: % of control where 0% means no effect); conditions: PathHunter PPARalpha complementation, chemiluminescence, 6 h; hits give high values
Outline: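 Cells plated at 2,000/well and held overnight at 37 C, 5% CO2, then compound added by pin tool for 6 hr; after PathHunter detection reagent and 60 min at room temperature, chemiluminescence from enzyme complementation was read.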

[3] = qHTS assay for small molecule agonists of the antioxidant response element (ARE) signaling pathway measured by Nrf2-dependant transcriptional activity (AID 720636);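 note: HepG2 cells with an ARE-driven luciferase reporter; % of control where 0% means no effect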
Outline: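 Cells: ARE-luc HepG2 with Nrf2-responsive luciferase. Medium contained 1% dialyzed FBS. Compound exposure lasted 16 hr at 37 C and 5% CO2, followed by ONE-Glo luciferase detection.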

[4] = qHTS assay for small molecule agonists of the antioxidant response element (ARE) signaling pathway measured by Nrf2-dependant transcriptional activity - cell viability counter screen (AID 720653); conditions: ARE-bla HepG2 viability, CellTiter-Glo ATP luminescence, 16 h; hits give low values; note: % is set by controls: 0 for no effect and ±100 for the full control effect
Outline: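 ARE-bla HepG2 cells (2,000/well) rested 5 hrs at 37C/5% CO2, then exposed to compounds in DMSO for 16 hrs. Viability was read in the same wells as intracellular ATP by luminescence, 30 min at room temperature after reagent addition.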

[5] = target: Nuclear receptor ROR-gamma (Homo sapiens) (UniProt P51449); experiment: qHTS assay for small molecule antagonists of the retinoid-related orphan receptor gamma (ROR-gamma) signaling pathway (AID 651802; active = well fitted curve in the direction sought with a large enough effect; an effect the other way counts as inactive or inconclusive;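 note: CHO cells with doxycycline-induced ROR-gamma expression; luciferase reporter luminescence driven by ROR response element; series mostly up to about 92 µM; % is set by controls: 0 for no effect and ±100 for the full control effect; nearly all actives have a fitted effect of over 60% in size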)
Outline: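 Doxycycline-induced reporter activity in engineered CHO cells (TET-inducible ROR, RORE-LUC) was measured by luminescence after 16hr compound exposure at 37C.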

[6] = qHTS assay for small molecule antagonists of the retinoid-related orphan receptor gamma (ROR-gamma) signaling pathway - cell viability counter screen (AID 720652);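 note: CHO reporter cells with doxycycline-induced ROR-gamma expression; series mostly up to about 92 µM; compound exposure lasted 16 hr before ATP read; % is set by controls: 0 for no effect and ±100 for the full control effect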
Outline: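 ATP-based viability readout in the ROR-gamma reporter CHO cells after 16 hr compound exposure under doxycycline induction.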

Peroxisome proliferator-activated receptor alpha (Homo sapiens), sequence (Q07869 whole entry, looked up): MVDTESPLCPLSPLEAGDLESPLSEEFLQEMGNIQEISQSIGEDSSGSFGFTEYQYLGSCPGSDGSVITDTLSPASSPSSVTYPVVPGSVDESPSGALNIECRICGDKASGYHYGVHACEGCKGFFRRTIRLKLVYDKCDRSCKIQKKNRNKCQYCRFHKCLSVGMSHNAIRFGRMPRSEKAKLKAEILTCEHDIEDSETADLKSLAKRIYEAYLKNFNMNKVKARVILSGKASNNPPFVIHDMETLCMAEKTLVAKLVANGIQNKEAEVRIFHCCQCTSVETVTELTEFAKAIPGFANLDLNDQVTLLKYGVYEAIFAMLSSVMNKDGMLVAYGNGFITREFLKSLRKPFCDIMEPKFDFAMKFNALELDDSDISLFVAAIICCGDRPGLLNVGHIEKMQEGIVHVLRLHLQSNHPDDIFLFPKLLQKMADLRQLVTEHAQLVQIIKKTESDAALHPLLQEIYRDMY
Nuclear receptor ROR-gamma (Homo sapiens), sequence (P51449 whole entry, looked up): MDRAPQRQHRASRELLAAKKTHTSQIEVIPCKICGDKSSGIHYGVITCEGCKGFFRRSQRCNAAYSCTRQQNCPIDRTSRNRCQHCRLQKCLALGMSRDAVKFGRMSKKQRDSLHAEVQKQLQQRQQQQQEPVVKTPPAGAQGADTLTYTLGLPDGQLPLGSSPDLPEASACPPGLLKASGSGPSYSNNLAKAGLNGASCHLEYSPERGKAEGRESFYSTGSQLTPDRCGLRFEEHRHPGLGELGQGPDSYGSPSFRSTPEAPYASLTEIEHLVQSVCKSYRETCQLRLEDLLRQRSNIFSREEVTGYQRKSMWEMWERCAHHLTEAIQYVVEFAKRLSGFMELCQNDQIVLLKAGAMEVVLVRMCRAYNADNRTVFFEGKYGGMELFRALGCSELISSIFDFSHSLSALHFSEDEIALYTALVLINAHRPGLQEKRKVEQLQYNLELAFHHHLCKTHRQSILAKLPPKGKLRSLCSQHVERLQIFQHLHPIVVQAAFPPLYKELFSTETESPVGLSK

OC[C@H]1O[C@@](CO)(O[C@H]2O[C@H](CO)[C@@H](O)[C@H](O)[C@H]2O)[C@@H](O)[C@@H]1O
inactive: activation [1] 1.69% | max response [2] 0.569% | Potency [3] | max response [4] -5.77%

CC(C)CCC[C@@H](C)[C@H]1CC[C@H]2[C@@H]3CC=C4C[C@@H](O)CC[C@]4(C)[C@H]3CC[C@]12C
inactive: activation [1] -1.61% | max response [2] -0.612% | Potency [3] | max response [4] -4.46%

NCCO/C=C/[C@H](N)C(=O)O
inactive: activation [1] 1.28% | max response [2] 2.79% | Potency [3] | max response [4] 6.58%

CC(C)CCCCCCc1ccc(O)cc1
inactive: activation [1] 0.323% | Potency [3] | max response [4] -6.03%

CCCCC
inactive: max response [2] -0.71% | Potency [5] | Potency [3] | outcome [6] | max response [4] -14.6%

CCCCCCCCCCCCCCCCCC(=O)OC[C@@H](O)[C@H]1OC[C@H](O)[C@H]1O
inactive: activation [1] 0.366% | max response [2] 12.5% | Potency [3] | max response [4] -0.0548%

O.O.O.O.O.O.O.O=S(=O)([O-])[O-].[Co+2]
inactive: activation [1] -0.475% | max response [2] -1.84% | Potency [3] | max response [4] -4.91%

CO[C@@H]1[C@H](OC(=O)/C=C/C=C/C=C/C=C/C(=O)O)CC[C@]2(CO2)[C@H]1[C@@]1(C)O[C@@H]1CC=C(C)C
inactive: activation [1] 1.85% | max response [2] -0.833% | max response [4] 8.65%

CN(CCO)CC(O)Cn1cnc2c1c(=O)n(C)c(=O)n2C (stereo not drawn) (tested in a mixture with another compound)
inactive: activation [1] -0.921% | max response [2] -0.0909% | Potency [3] | max response [4] 2.54%

OCCOCCOCCO
inactive: max response [2] 0.91% and -3.36% | Potency [3] | max response [4] -9.26% and -13.2%
